{
  "source": "PubChem BioAssay (Tox21)",
  "note": "Inconclusive results are not listed. A call without a number means that no potency is given here. Calls of active or inactive are those of the source. Unless noted, calls follow the shape of the dose curve; as a rule, active = well fitted curve in the direction sought with a large enough effect in the repeat runs; inconclusive = weak or mixed curves; inactive = no such curve, though single readings can be large; an effect the other way counts as inactive or inconclusive.",
  "data": [
    {"test": "qHTS assay to identify small molecule antagonists of the progesterone receptor (PR) signaling pathway - cell viability counter screen (AID 1346798); also: nearly all actives have a fitted effect of over 50% in size", "conditions": "PR-UAS-bla HEK293T viability, CellTiter-Glo luminescence, 16 h; series mostly up to 92.4 µM", "how_it_was_run": "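CellTiter-Glo luminescence; PR-UAS-bla HEK293T, 3,000 cells/well; compound + R5020, 16 hr, 37C/5% CO2; 30 min RT before read.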", "values": [
      {"smiles": "O=C(O)CCCc1ccc(N(CCCl)CCCl)cc1", "Potency": "inactive"},
      {"smiles": "NNc1ccccc1", "Potency": "inactive"},
      {"smiles": "Nc1nc(N)nc(NC2CC2)n1", "Potency": "inactive"},
      {"smiles": "Sc1ccccc1", "Potency": "inactive"},
      {"smiles": "CC(C)c1cccc(C(C)C)c1O", "Potency": "inactive"},
      {"smiles": "COC(C)(C)CCCC(C)C/C=C/C(C)=C/C(=O)OC(C)C", "note": "(configuration not stated)", "Potency": "inactive"},
      {"smiles": "O=P1(NCCCl)OCCCN1CCCl", "note": "(configuration not stated)", "Potency": "inactive"},
      {"smiles": "CNC(=O)Oc1cccc2ccccc12", "Potency": "inactive"},
      {"smiles": "Nc1cc(Cl)cc(Cl)c1", "Potency": "inactive"},
      {"smiles": "Cc1cc(O)ccc1Cl", "Potency": "inactive"},
      {"smiles": "CCOC(=O)CC(SP(=O)(OC)OC)C(=O)OCC", "note": "(configuration not stated)", "Potency": "inactive"},
      {"smiles": "CC(=O)/C=C/c1ccccc1", "Potency": "inactive"},
      {"smiles": "Cc1ccc(N)cc1", "Potency": "inactive"},
      {"smiles": "Cl[C@H]1OCCO[C@@H]1Cl", "Potency": "inactive"},
      {"smiles": "CCSC(=O)N1CCCCCC1", "Potency": "inactive"},
      {"smiles": "CN(C)NC(=O)CCC(=O)O", "Potency": "inactive"},
      {"smiles": "CC[N+](=O)[O-]", "Potency": "inactive"},
      {"smiles": "Oc1ccc(Cl)cc1", "Potency": "inactive"},
      {"smiles": "CN1C(=O)CCS(=O)(=O)C1c1ccc(Cl)cc1", "note": "(configuration not stated)", "Potency": "inactive"},
      {"smiles": "COP(=S)(OC)SCN1C(=O)c2ccccc2C1=O", "Potency": "inactive"},
      {"smiles": "OCc1ccco1", "Potency": "inactive"},
      {"smiles": "CCOP(=S)(OCC)Oc1ccc([N+](=O)[O-])cc1", "Potency": "inactive"},
      {"smiles": "C[C@]12CC[C@H](O)CC1=CC[C@@H]1[C@@H]2CC[C@]2(C)C(=O)CC[C@@H]12", "Potency": "inactive"},
      {"smiles": "C=CC(=O)OCC(CC)CCCC", "note": "(configuration not stated)", "Potency": "inactive"},
      {"smiles": "CCOP(=S)(OCC)Oc1cc(C)nc(C(C)C)n1", "Potency": "inactive"},
      {"smiles": "c1ccc2c(c1)CCCC2", "Potency": "inactive"},
      {"smiles": "CC(=O)C1CCOC1=O", "note": "(configuration not stated)", "Potency": "inactive"},
      {"smiles": "CSc1nnc(C(C)(C)C)c(=O)n1N", "Potency": "inactive"},
      {"smiles": "N#Cc1cccc(C#N)c1", "Potency": "inactive"}
    ]},
    {"test": "qHTS assay to identify small molecule agonists of the progesterone receptor (PR) signaling pathway - cell viability counter screen (AID 1346799; calls by dose curve; also: nearly all actives have a fitted effect of over 45% in size)", "conditions": "PR-UAS-bla HEK293T viability, CellTiter-Glo luminescence, 16 h; series mostly up to 92.4 µM", "how_it_was_run": "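In parallel with the beta-lactamase readout, cytotoxicity toward PR-UAS-bla HEK293T cells was measured by CellTiter-Glo luminescence following 16 hr compound incubation in 2% charcoal-stripped FBS medium.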", "values": [
      {"smiles": "O=C(O)CCCc1ccc(N(CCCl)CCCl)cc1", "outcome": "inactive"},
      {"smiles": "NNc1ccccc1", "outcome": "inactive"},
      {"smiles": "Nc1nc(N)nc(NC2CC2)n1", "outcome": "inactive"},
      {"smiles": "Sc1ccccc1", "outcome": "inactive"},
      {"smiles": "CC(C)c1cccc(C(C)C)c1O", "outcome": "inactive"},
      {"smiles": "COC(C)(C)CCCC(C)C/C=C/C(C)=C/C(=O)OC(C)C", "note": "(configuration not stated)", "outcome": "inactive"},
      {"smiles": "C=CCN=C=S", "outcome": "inactive"},
      {"smiles": "O=P1(NCCCl)OCCCN1CCCl", "note": "(configuration not stated)", "outcome": "inactive"},
      {"smiles": "CNC(=O)Oc1cccc2ccccc12", "outcome": "inactive"},
      {"smiles": "Nc1cc(Cl)cc(Cl)c1", "outcome": "inactive"},
      {"smiles": "Cc1cc(O)ccc1Cl", "outcome": "inactive"},
      {"smiles": "CCOC(=O)CC(SP(=O)(OC)OC)C(=O)OCC", "note": "(configuration not stated)", "outcome": "inactive"},
      {"smiles": "CC(=O)/C=C/c1ccccc1", "outcome": "inactive"},
      {"smiles": "Cc1ccc(N)cc1", "outcome": "inactive"},
      {"smiles": "Cl[C@H]1OCCO[C@@H]1Cl", "outcome": "inactive"},
      {"smiles": "CN(C)NC(=O)CCC(=O)O", "outcome": "inactive"},
      {"smiles": "CC[N+](=O)[O-]", "outcome": "inactive"},
      {"smiles": "Oc1ccc(Cl)cc1", "outcome": "inactive"},
      {"smiles": "CN1C(=O)CCS(=O)(=O)C1c1ccc(Cl)cc1", "note": "(configuration not stated)", "outcome": "inactive"},
      {"smiles": "COP(=S)(OC)SCN1C(=O)c2ccccc2C1=O", "outcome": "inactive"},
      {"smiles": "OCc1ccco1", "outcome": "inactive"},
      {"smiles": "C[C@]12CC[C@H](O)CC1=CC[C@@H]1[C@@H]2CC[C@]2(C)C(=O)CC[C@@H]12", "outcome": "inactive"},
      {"smiles": "C=CC(=O)OCC(CC)CCCC", "note": "(configuration not stated)", "outcome": "inactive"},
      {"smiles": "CCOP(=S)(OCC)Oc1cc(C)nc(C(C)C)n1", "outcome": "inactive"},
      {"smiles": "c1ccc2c(c1)CCCC2", "outcome": "inactive"},
      {"smiles": "CC(=O)C1CCOC1=O", "note": "(configuration not stated)", "outcome": "inactive"},
      {"smiles": "CSc1nnc(C(C)(C)C)c(=O)n1N", "outcome": "inactive"},
      {"smiles": "N#Cc1cccc(C#N)c1", "outcome": "inactive"}
    ]},
    {"test": "qHTS assay to identify small molecule antagonists of the TGF-beta/Smad signaling pathway - cell viability counter screen (AID 1346824); also: nearly all actives have a fitted effect of over 50% in size", "conditions": "SBE-bla HEK293T viability, CellTiter-Glo luminescence; series mostly up to 76.8 µM", "how_it_was_run": "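SBE-bla HEK 293T cells, incubated overnight, then compound plus 0.25 ng/mL TGF-beta1 (stock added) for 5 hr at 37 C. Viability was read in the same wells by CellTiter-Glo luminescence after 30 min at room temperature.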", "values": [
      {"smiles": "O=C(O)CCCc1ccc(N(CCCl)CCCl)cc1", "Potency": "inactive"},
      {"smiles": "NNc1ccccc1", "Potency": "inactive"},
      {"smiles": "Nc1nc(N)nc(NC2CC2)n1", "Potency": "inactive"},
      {"smiles": "Sc1ccccc1", "Potency": "inactive"},
      {"smiles": "CC(C)c1cccc(C(C)C)c1O", "Potency": "inactive"},
      {"smiles": "COC(C)(C)CCCC(C)C/C=C/C(C)=C/C(=O)OC(C)C", "note": "(configuration not stated)", "Potency": "inactive"},
      {"smiles": "C=CCN=C=S", "Potency": "inactive"},
      {"smiles": "O=P1(NCCCl)OCCCN1CCCl", "note": "(configuration not stated)", "Potency": "inactive"},
      {"smiles": "CNC(=O)Oc1cccc2ccccc12", "Potency": "inactive"},
      {"smiles": "Nc1cc(Cl)cc(Cl)c1", "Potency": "inactive"},
      {"smiles": "Cc1cc(O)ccc1Cl", "Potency": "inactive"},
      {"smiles": "CCOC(=O)CC(SP(=O)(OC)OC)C(=O)OCC", "note": "(configuration not stated)", "Potency": "inactive"},
      {"smiles": "CC(=O)/C=C/c1ccccc1", "Potency": "inactive"},
      {"smiles": "Cc1ccc(N)cc1", "Potency": "inactive"},
      {"smiles": "Cl[C@H]1OCCO[C@@H]1Cl", "Potency": "inactive"},
      {"smiles": "CCSC(=O)N1CCCCCC1", "Potency": "inactive"},
      {"smiles": "CN(C)NC(=O)CCC(=O)O", "Potency": "inactive"},
      {"smiles": "CC[N+](=O)[O-]", "Potency": "inactive"},
      {"smiles": "Oc1ccc(Cl)cc1", "Potency": "inactive"},
      {"smiles": "CN1C(=O)CCS(=O)(=O)C1c1ccc(Cl)cc1", "note": "(configuration not stated)", "Potency": "inactive"},
      {"smiles": "COP(=S)(OC)SCN1C(=O)c2ccccc2C1=O", "Potency": "inactive"},
      {"smiles": "OCc1ccco1", "Potency": "inactive"},
      {"smiles": "CCOP(=S)(OCC)Oc1ccc([N+](=O)[O-])cc1", "Potency": "inactive"},
      {"smiles": "C[C@]12CC[C@H](O)CC1=CC[C@@H]1[C@@H]2CC[C@]2(C)C(=O)CC[C@@H]12", "Potency": "inactive"},
      {"smiles": "C=CC(=O)OCC(CC)CCCC", "note": "(configuration not stated)", "Potency": "inactive"},
      {"smiles": "CCOP(=S)(OCC)Oc1cc(C)nc(C(C)C)n1", "Potency": "inactive"},
      {"smiles": "c1ccc2c(c1)CCCC2", "Potency": "inactive"},
      {"smiles": "CC(=O)C1CCOC1=O", "note": "(configuration not stated)", "Potency": "inactive"},
      {"smiles": "CSc1nnc(C(C)(C)C)c(=O)n1N", "Potency": "inactive"},
      {"smiles": "N#Cc1cccc(C#N)c1", "Potency": "inactive"}
    ]},
    {"test": "qHTS assay to identify small molecule agonists of the TGF-beta/Smad signaling pathway - cell viability counter screen (AID 1346829); also: top concentration of the series differs between compounds; nearly all actives have a fitted effect of over 45% in size", "conditions": "SBE-bla HEK293T viability, CellTiter-Glo luminescence, 5 h; series mostly up to 76.8 µM", "how_it_was_run": "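Here the cytotoxicity of library compounds is measured in SBE-bla HEK 293T cells treated for 5 hr, using CellTiter-Glo added to wells already read for the beta-lactamase reporter.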", "values": [
      {"smiles": "O=C(O)CCCc1ccc(N(CCCl)CCCl)cc1", "Potency": "inactive"},
      {"smiles": "NNc1ccccc1", "Potency": "inactive"},
      {"smiles": "Nc1nc(N)nc(NC2CC2)n1", "Potency": "inactive"},
      {"smiles": "Sc1ccccc1", "Potency": "inactive"},
      {"smiles": "CC(C)c1cccc(C(C)C)c1O", "Potency": "inactive"},
      {"smiles": "COC(C)(C)CCCC(C)C/C=C/C(C)=C/C(=O)OC(C)C", "note": "(configuration not stated)", "Potency": "inactive"},
      {"smiles": "C=CCN=C=S", "Potency": "inactive"},
      {"smiles": "O=P1(NCCCl)OCCCN1CCCl", "note": "(configuration not stated)", "Potency": "inactive"},
      {"smiles": "CNC(=O)Oc1cccc2ccccc12", "Potency": "inactive"},
      {"smiles": "Nc1cc(Cl)cc(Cl)c1", "Potency": "inactive"},
      {"smiles": "Cc1cc(O)ccc1Cl", "Potency": "inactive"},
      {"smiles": "CCOC(=O)CC(SP(=O)(OC)OC)C(=O)OCC", "note": "(configuration not stated)", "Potency": "inactive"},
      {"smiles": "CC(=O)/C=C/c1ccccc1", "Potency": "inactive"},
      {"smiles": "Cc1ccc(N)cc1", "Potency": "inactive"},
      {"smiles": "Cl[C@H]1OCCO[C@@H]1Cl", "Potency": "inactive"},
      {"smiles": "CCSC(=O)N1CCCCCC1", "Potency": "inactive"},
      {"smiles": "CN(C)NC(=O)CCC(=O)O", "Potency": "inactive"},
      {"smiles": "CC[N+](=O)[O-]", "Potency": "inactive"},
      {"smiles": "Oc1ccc(Cl)cc1", "Potency": "inactive"},
      {"smiles": "CN1C(=O)CCS(=O)(=O)C1c1ccc(Cl)cc1", "note": "(configuration not stated)", "Potency": "inactive"},
      {"smiles": "COP(=S)(OC)SCN1C(=O)c2ccccc2C1=O", "Potency": "inactive"},
      {"smiles": "OCc1ccco1", "Potency": "inactive"},
      {"smiles": "CCOP(=S)(OCC)Oc1ccc([N+](=O)[O-])cc1", "Potency": "inactive"},
      {"smiles": "C[C@]12CC[C@H](O)CC1=CC[C@@H]1[C@@H]2CC[C@]2(C)C(=O)CC[C@@H]12", "Potency": "inactive"},
      {"smiles": "C=CC(=O)OCC(CC)CCCC", "note": "(configuration not stated)", "Potency": "inactive"},
      {"smiles": "CCOP(=S)(OCC)Oc1cc(C)nc(C(C)C)n1", "Potency": "inactive"},
      {"smiles": "c1ccc2c(c1)CCCC2", "Potency": "inactive"},
      {"smiles": "CC(=O)C1CCOC1=O", "note": "(configuration not stated)", "Potency": "inactive"},
      {"smiles": "CSc1nnc(C(C)(C)C)c(=O)n1N", "Potency": "inactive"},
      {"smiles": "N#Cc1cccc(C#N)c1", "Potency": "inactive"}
    ]}
  ]
}
